CtBP-E1A inh = qHTS Assay for Inhibitors of the CtBP/E1A Interaction; activity change, % (concentration not given with the values); 340,000 tested, 0.49% active; AlphaScreen GST-E1A/His-CtBP binding, 1536-well; hits give low values; in the data active means activity change below about -65%; inconclusive means mostly about -30% to -63%; further: on the % scale 0 is the no-effect control and ±100 the full control effect
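Homogeneous bead-based format: GST-tagged E1A captured on glutathione donor beads, His-tagged CtBP on nickel acceptor beads; compounds precede bead addition by 2 h at 37 °C.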
RORgamma inh = qHTS for inhibitors of ROR gamma transcriptional activity; Nuclear receptor ROR-gamma (Mus musculus), P51450; Drosophila S2 Gal4-RORgamma UAS-luciferase reporter, 20 h; Potency, µM (doses to about 53.6 µM), for the others: top-dose activity change, negative = inhibition, hits mostly inhibitors; 310,000 tested, 5.4% active; further: potency means the concentration at half of the fitted maximal effect; on the % scale 0 is the no-effect control and ±100 the full control effect; nearly all actives have a fitted effect of over 60% in size
Target sequence (P51450 whole entry, looked up, the tested form may be a part): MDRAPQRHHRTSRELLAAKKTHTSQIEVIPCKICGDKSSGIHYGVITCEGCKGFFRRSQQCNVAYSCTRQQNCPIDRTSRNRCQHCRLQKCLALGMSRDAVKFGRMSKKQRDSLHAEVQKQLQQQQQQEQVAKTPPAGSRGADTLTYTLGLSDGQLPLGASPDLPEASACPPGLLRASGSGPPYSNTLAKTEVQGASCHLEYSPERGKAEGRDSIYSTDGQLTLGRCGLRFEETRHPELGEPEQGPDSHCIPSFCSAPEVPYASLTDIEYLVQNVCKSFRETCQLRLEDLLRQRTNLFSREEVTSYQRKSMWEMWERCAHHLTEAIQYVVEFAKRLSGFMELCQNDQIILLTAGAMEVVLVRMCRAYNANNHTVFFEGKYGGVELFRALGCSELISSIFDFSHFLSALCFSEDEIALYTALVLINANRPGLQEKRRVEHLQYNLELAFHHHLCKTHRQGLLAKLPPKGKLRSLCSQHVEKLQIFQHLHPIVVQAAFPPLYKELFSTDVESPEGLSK
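Compounds are pin-transferred onto Drosophila Schneider cells expressing a copper-inducible Gal4–ROR gamma transactivation domain fusion. After 1 hr, copper sulfate is added to 700 uM final; luciferase is read 20 hr later.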
Gal4-VP16 FLuc = VP16 counterscreen qHTS for inhibitors of ROR gamma transcriptional activity; Drosophila S2 Gal4-VP16 UAS-luciferase, luminescence, 20 h; Potency, µM (titrated, usually from 53.6 µM), for the others: top-dose activity, negative = inhibition, usual class: inhibitors; 310,000 tested, 3.5% active; AID 2546, 2010;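 further: Gal4-VP16 expression switched on by copper sulfate through the metallothionein promoter; potency means the concentration at half of the fitted maximal effect; on the % scale 0 is the no-effect control and ±100 the full control effect; nearly all actives have a fitted effect of over 50% in size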
Six1-Eya2 blk = qHTS Assay for Inhibitors of the Six1/Eya2 Interaction | 360,000 tested, 0.56% active | Homeobox protein SIX1 (Homo sapiens) + Protein phosphatase EYA2 (Homo sapiens), … | activity change, % (test concentration not listed) | AID 651725, 2012 | AlphaScreen GST-Six1/His-Eya2 binding, biochemical; hits give low values; in the data active means activity change below about -65%; inconclusive means mostly about -30% to -63%; further: on the % scale 0 is the no-effect control and ±100 the full control effect
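GST-Six1 + His-Eya2 (5X stock: 250/500 nM); Tris pH 8.0, 300 mM NaCl, 0.05% BSA, 0.02% Tween 20; GSH donor/Ni acceptor beads; 1 h 37 °C dark; AlphaScreen readout.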
p53 reactivation = qHTS assay for re-activators of p53 using a Luc reporter. Potency, µM (top dose mostly 92.2 µM), without a hit: at the highest dose activity change, positive = activation, actives largely listed as activators. AID 504706, 2011. 320,000 tested, 0.063% active. H1299 p53-A138V BP100-luciferase reporter, luminescence, 24 h; further: potency means the concentration at half of the fitted maximal effect; % of control where 0% means no effect; nearly all actives have a fitted effect of over 45% in size
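p53-null H1299 cells stably carrying temperature-sensitive p53-A138V and a BP100-luciferase reporter were pinned with compounds (4-point, 1:5 series) and held 24 hrs at 37 deg C. Luminescence was read 10 min after detection reagent.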
* hit, by the source's call; [ ] = another dose, or the depositor's remark. The list is not random: actives were taken first. Their share in the collection is about 5.4%. Unless noted, the call rests on the fitted dose curve; in most records, active means well fitted curve in the direction sought with a large enough effect; inconclusive means small, poorly fitted or top-dose-only effect, or another doubt; inactive means no such curve, though single readings can be large; an effect the other way counts as inactive or inconclusive.

How did COc1ccc(C2OCC3(COC(C)=O)C(C)C=C(C)C2C3C)cc1 (stereo unspecified) do in these assays?
RORgamma inh: 43%; Gal4-VP16 FLuc: inconclusive

What do the screens show for `O=C(OCC1CO1)C1CCCCC1C(=O)OCC1CO1` (stereo unspecified)?
RORgamma inh: 26%; Gal4-VP16 FLuc: 1%

Results for COc1ccccc1C(=O)N/C(=C\c1cn(S(=O)(=O)N(C)C)c2ccccc12)C(=O)N1CCCCC1 ?
CtBP-E1A inh: -3; RORgamma inh: -16%; Gal4-VP16 FLuc: -7%; Six1-Eya2 blk: 3; p53 reactivation: -19%

What do the screens show for `O=[N+]([O-])c1ccc(N/N=C/c2sc(N3CCOCC3)nc2-c2ccccc2)c(S(=O)(=O)Nc2ccc(Cl)cc2)c1`?
CtBP-E1A inh: 2; RORgamma inh: inconclusive; Gal4-VP16 FLuc: 3.2µM*; Six1-Eya2 blk: -3; p53 reactivation: -12%

What do the screens show for `CC1CCN(C2=C(NS(=O)(=O)c3ccccc3)C(=O)c3ccccc3C2=O)CC1`?
CtBP-E1A inh: -85*; RORgamma inh: -3%; Gal4-VP16 FLuc: 5%; Six1-Eya2 blk: -72*; p53 reactivation: 10%

Results for CCc1ccc(Nc2n[n+](-c3ccccc3)c(-c3ccc(N(CC)CC)cc3)s2)cc1 ?
CtBP-E1A inh: -13; RORgamma inh: inconclusive; Gal4-VP16 FLuc: 13µM*; Six1-Eya2 blk: -17; p53 reactivation: 12%

Results for NC(=O)c1ccsc1NC(=O)COC(=O)/C=C/c1ccc([N+](=O)[O-])cc1 ?
CtBP-E1A inh: -17; RORgamma inh: inconclusive; Gal4-VP16 FLuc: -26%; Six1-Eya2 blk: -7; p53 reactivation: -1%

How did Cc1ccc(S(=O)(=O)N(C)C)cc1NC(=O)Nc1ccccc1 do in these assays?
CtBP-E1A inh: 3; RORgamma inh: 1%; Gal4-VP16 FLuc: 12%; Six1-Eya2 blk: 7; p53 reactivation: 3%

How did CSc1nc2ccc3nc(NC(=O)c4ccc(Cl)s4)sc3c2s1 do in these assays?
CtBP-E1A inh: 5; RORgamma inh: -8%; Gal4-VP16 FLuc: -6%; Six1-Eya2 blk: -1; p53 reactivation: 13%

How did Cc1cccc(-n2cc(-c3ccccc3)[nH]c2=S)c1 do in these assays?
CtBP-E1A inh: -8; RORgamma inh: 2.5µM*; Gal4-VP16 FLuc: 7.1µM*; Six1-Eya2 blk: -10; p53 reactivation: inconclusive

How did COC(=O)c1ccc(C(NC(=O)OCc2ccccc2)/C(=C/[C@@H](C)C(=O)N(C)Cc2ccccc2)c2cccnc2)cc1 (stereo partly specified) do in these assays?
RORgamma inh: 35%; Gal4-VP16 FLuc: -12%

How did O=C(N/N=C/c1cccs1)c1ccc(-n2cccc2)cc1 do in these assays?
CtBP-E1A inh: -4; RORgamma inh: 6.3µM*; Gal4-VP16 FLuc: 11µM*; Six1-Eya2 blk: -7; p53 reactivation: 2%

What do the screens show for `Cc1ccsc1/C=N/Nc1cccc(C(=O)O)c1`?
CtBP-E1A inh: 1; RORgamma inh: inconclusive; Gal4-VP16 FLuc: inconclusive; Six1-Eya2 blk: -2; p53 reactivation: -4%

What do the screens show for `Cn1nc(CC(=O)NCc2ccc(C(F)(F)F)cc2)c2ccccc2c1=O`?
CtBP-E1A inh: -3; RORgamma inh: 19%; Gal4-VP16 FLuc: inconclusive; Six1-Eya2 blk: 2; p53 reactivation: -10%

How did COc1ccc2c(c1)CCCC21NC(=O)N(CC(=O)c2cc(F)ccc2F)C1=O (stereo unspecified) do in these assays?
Six1-Eya2 blk: -1; p53 reactivation: -4%

Results for COc1ccc(Cl)cc1NC(=O)CN(C)CC(=O)NCc1ccc(F)cc1 ?
CtBP-E1A inh: 1; Six1-Eya2 blk: 5; p53 reactivation: -1%

Results for CC1COC(=O)O1 (stereo unspecified) ?
RORgamma inh: 0%; Gal4-VP16 FLuc: -6%

What do the screens show for `COc1cccc(OC)c1C(=O)Nc1cc(C)nn1-c1nc2ccccc2[nH]1`?
CtBP-E1A inh: -10; RORgamma inh: 3.5µM*; Gal4-VP16 FLuc: inconclusive; Six1-Eya2 blk: 3; p53 reactivation: -4%

Results for O=C(Oc1ccc(Cl)c2cccnc12)C12CC3CC(CC(C3)C1)C2 ?
CtBP-E1A inh: -22; RORgamma inh: 2.2µM*; Gal4-VP16 FLuc: 3.2µM*; Six1-Eya2 blk: inconclusive; p53 reactivation: 0%

Results for Cc1ccc(C(=O)O)cc1S(=O)(=O)N1CCCC1 ?
CtBP-E1A inh: 4; RORgamma inh: 0%; Gal4-VP16 FLuc: 6%; Six1-Eya2 blk: 2; p53 reactivation: 0%

What do the screens show for `Cc1onc(-c2c(Cl)cccc2Cl)c1C(N)=S`?
CtBP-E1A inh: 0; RORgamma inh: 7.9µM*; Gal4-VP16 FLuc: inconclusive; Six1-Eya2 blk: -5; p53 reactivation: -2%

What do the screens show for `O=C(Nc1nnc(C2=COCCO2)o1)c1ccc(F)cc1`?
CtBP-E1A inh: inconclusive; RORgamma inh: 0.89µM*; Gal4-VP16 FLuc: 0.79µM*; Six1-Eya2 blk: inconclusive; p53 reactivation: -5%

Results for CC(=O)OCC(=O)[C@@]12OC3(CCCC3)O[C@@H]1C[C@H]1[C@@H]3CCC4=CC(=O)C=C[C@]4(C)[C@@]3(F)[C@@H](O)C[C@@]12C ?
CtBP-E1A inh: 1; RORgamma inh: 8.9µM*; Gal4-VP16 FLuc: -8%; Six1-Eya2 blk: 1; p53 reactivation: 6%

How did COc1cc2[nH]c(=S)nc(NCC3CCCO3)c2cc1OC (stereo unspecified) do in these assays?
CtBP-E1A inh: -87*; RORgamma inh: -22%; Gal4-VP16 FLuc: 11%; Six1-Eya2 blk: -90*; p53 reactivation: 9%

Results for CCCn1c(COc2ccccc2OC)nc2ccccc21 ?
CtBP-E1A inh: 3; RORgamma inh: 10µM*; Gal4-VP16 FLuc: inconclusive; Six1-Eya2 blk: 8

What do the screens show for `Cc1ccc(N=Nc2ccc3ccccc3c2O)cc1`?
CtBP-E1A inh: -1; RORgamma inh: -2%[1.91 µM]; Gal4-VP16 FLuc: inconclusive; Six1-Eya2 blk: -88*

Results for CCc1ccc(Nc2n[n+](-c3ccccc3)c(-c3c(Cl)cccc3Cl)s2)cc1 ?
CtBP-E1A inh: inconclusive; RORgamma inh: 11µM*; Gal4-VP16 FLuc: inconclusive; Six1-Eya2 blk: inconclusive

Results for CCOc1ccc(CCNC(=O)CCCN2C(=O)c3ccccc3C2=O)cc1OCC ?
CtBP-E1A inh: 3; RORgamma inh: 25%; Gal4-VP16 FLuc: -2%; Six1-Eya2 blk: -2; p53 reactivation: -2%

How did Cc1ccccc1NC(=O)CSCc1nc(N)nc(Nc2ccccc2C)n1 do in these assays?
CtBP-E1A inh: -11; RORgamma inh: inconclusive; Gal4-VP16 FLuc: 5%; Six1-Eya2 blk: -1; p53 reactivation: -2%

What do the screens show for `Cc1cc2cc(CNC(=S)NC3CCCCC3)ccc2[nH]1`?
RORgamma inh: 14µM*; Gal4-VP16 FLuc: inconclusive; Six1-Eya2 blk: -16; p53 reactivation: 13%

Assay outcomes as filed in PubChem.
